According to PubChem BioAssay (EPA / NIEHS):
“And” between values parts separate entries of the source, which are not always exact repeats. Identical values can stand only once. Some structures have more than one record in an assay (separate samples or runs), and their calls can disagree. The source made the active and inactive calls. How the source made its calls: active means hit-call score of the fitted dose curve at least 0.9, where 1 is the maximum; inactive means score below 0.9.

How the values were obtained:
[1] = read-out: Urokinase-type plasminogen activator receptor (uPAR), PLAUR (gene 5329); assay: BSK_4H_uPAR: BioMAP Diversity Plus: 4H Assay for Urokinase-type plasminogen activator receptor (uPAR) Biomarker Activity (AID 2283030); details: primary human endothelial cells (HUVEC); actives raise or lower the signal
Procedure, shortened: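 Cell-surface uPAR ELISA signal, measured 24 h after dosing human umbilical vein endothelial cells, was analyzed with bidirectional fitting relative to DMSO. Parallel SRB staining of total protein tracked overt cytotoxicity.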

[2] = read-out: Vascular endothelial growth factor receptor 2 (Homo sapiens) (UniProt P35968); assay: BSK_4H_VEGFRII: BioMAP Diversity Plus: 4H Assay for Vascular endothelial growth factor receptor 2 (VEGFR2) Biomarker Activity (AID 2283031); details: primary human endothelial cells (HUVEC); actives raise or lower the signal;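 on AC50: cell-surface VEGFR2 protein level quantified by ELISA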
Procedure, shortened: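 ELISA read-out of VEGFRII in primary human umbilical vein endothelium, taken 24 h after chemical treatment. Responses are expressed relative to DMSO, with bidirectional fitting.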

[3] = read-out: Human Leukocyte Antigen - DR isotype (HLADR), HLA-DRA (gene 3122); assay: BSK_BE3C_HLADR: BioMAP Diversity Plus: BE3C Assay for Human Leukocyte Antigen - DR isotype (HLADR) Biomarker Activity (AID 2283032); details: primary human bronchial epithelial cells; actives raise or lower the signal
Procedure, shortened: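 Signal came from an ELISA for HLA-DR in human bronchial epithelial primary cells harvested 24 h after treatment; gain- and loss-of-signal fitting used DMSO controls as reference.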

[4] = read-out: Vascular cell adhesion molecule 1 (VCAM1), VCAM1 (gene 7412); assay: BSK_4H_VCAM1: BioMAP Diversity Plus: 4H Assay for Vascular cell adhesion molecule 1 (VCAM1) Biomarker Activity (AID 2283033); details: primary human endothelial cells (HUVEC); actives raise or lower the signal;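 on outcome: cell-surface VCAM-1 protein measured by ELISA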
Procedure, shortened: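 Endpoint derived from bidirectional fitting against DMSO controls of VCAM-1 ELISA signal in umbilical vein endothelial cells sampled at 24 h following treatment.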

[5] = read-out: Interferon-gamma inducible Protein 10 (IP10), CXCL10 (gene 3627); assay: BSK_BE3C_IP10: BioMAP Diversity Plus: BE3C Assay for Interferon-gamma inducible Protein 10 (IP10) Biomarker Activity (AID 2283034); details: primary human bronchial epithelial cells; actives raise or lower the signal
Procedure, shortened: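 Using primary human bronchial epithelial cultures, the assay captures IP-10 by ELISA one day (24 h) after exposure. Parallel SRB staining of total protein flags overt cytotoxicity. Fits run bidirectionally relative to DMSO.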

[6] = read-out: Monokine induced gamma interferon (MIG), CXCL9 (gene 4283); assay: BSK_BE3C_MIG: BioMAP Diversity Plus: BE3C Assay for Monokine induced gamma interferon (MIG) Biomarker Activity (AID 2283035); details: primary human bronchial epithelial cells; actives raise or lower the signal;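 on outcome: MIG protein measured by ELISA in BE3C cultures after 24 h of dosing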
Procedure, shortened: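 Primary human bronchial epithelial cells treated for 24 h; MIG levels measured by ELISA, fitted bidirectionally versus DMSO. Parallel SRB total-protein staining assessed cytotoxicity.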

[7] = read-out: Plasminogen activator inhibitor-1 (PAI1), SERPINE1 (gene 5054); assay: BSK_BE3C_PAI1: BioMAP Diversity Plus: BE3C Assay for Plasminogen activator inhibitor-1 (PAI1) Biomarker Activity (AID 2283037); details: primary human bronchial epithelial cells; actives raise or lower the signal
Procedure, shortened: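 PAI-1 biomarker levels in treated human bronchial epithelial cells are determined by ELISA at 24 h. Both increases and decreases relative to DMSO are fitted.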

[8] = read-out: urokinase plasminogen activator (uPA), PLAU (gene 5328); assay: BSK_BE3C_uPA: BioMAP Diversity Plus: BE3C Assay for urokinase plasminogen activator (uPA) Biomarker Activity (AID 2283038); details: primary human bronchial epithelial cells; actives raise or lower the signal;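 on outcome: uPA protein level quantified by ELISA in cell cultures; uPA read one day after compound addition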
Procedure, shortened: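 Bronchial epithelial cells (human, primary); chemical 24 h; uPA by ELISA; bidirectional fit vs DMSO. SRB (0.1%, after 10% TCA fixation, 560 nm) in parallel cultures for cytotoxicity.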

[9] = read-out: Urokinase-type plasminogen activator receptor (uPAR), PLAUR (gene 5329); assay: BSK_BE3C_uPAR: BioMAP Diversity Plus: BE3C Assay for Urokinase-type plasminogen activator receptor (uPAR) Biomarker Activity (AID 2283039); details: primary human bronchial epithelial cells; actives raise or lower the signal;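 on outcome: cells exposed to compound for one day before measurement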
Procedure, shortened: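 A uPAR ELISA serves as the readout, taken 24 h after treating primary human bronchial epithelial cells. Responses in either direction are fitted against DMSO, which defines baseline activity.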

[10] = read-out: Interleukin-6 (IL6), IL6 (gene 3569); assay: BSK_CASM3C_IL6: BioMAP Diversity Plus: CASM3C Assay for Interleukin-6 (IL6) Biomarker Activity for (AID 2283040); details: primary human coronary artery smooth muscle cells; actives raise or lower the signal
[11] = read-out: Tissue plasminogen activator (tPA), PLAT (gene 5327); assay: BSK_BE3C_tPA: BioMAP Diversity Plus: BE3C Assay for Tissue plasminogen activator (tPA) Biomarker Activity (AID 2283041); details: primary human bronchial epithelial cells; actives raise or lower the signal;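 on outcome: tPA level quantified by ELISA one day after compound addition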
Procedure, shortened: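 Bidirectional curve fitting relative to DMSO defined activity, with tPA detected by ELISA in chemically treated human bronchial epithelial primary cells at 24 hours.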

[12] = read-out: Interleukin-8 (IL8), CXCL8 (gene 3576); assay: BSK_CASM3C_IL8: BioMAP Diversity Plus: CASM3C Assay for Interleukin-8 (IL8) Biomarker Activity (AID 2283042); details: primary human coronary artery smooth muscle cells; actives raise or lower the signal;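 further: IL-8 protein level quantified by ELISA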
[13] = read-out: Human Leukocyte Antigen - DR isotype (HLADR), HLA-DRA (gene 3122); assay: BSK_CASM3C_HLADR: BioMAP Diversity Plus: CASM3C Assay for Human Leukocyte Antigen - DR isotype (HLADR) Biomarker Activity (AID 2283043); details: primary human coronary artery smooth muscle cells; actives raise or lower the signal;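 further: cell-surface HLA-DR protein level quantified by ELISA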
[14] = read-out: Macrophage colony-stimulating factor (MCSF), CSF1 (gene 1435); assay: BSK_CASM3C_MCSF: BioMAP Diversity Plus: CASM3C Assay for Macrophage colony-stimulating factor (MCSF) Biomarker Activity (AID 2283044); details: primary human coronary artery smooth muscle cells; actives raise or lower the signal;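 further: M-CSF protein amount quantified by ELISA after 24 h exposure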
[15] = read-out: Low-density lipoprotein receptor (LDLR), LDLR (gene 3949); assay: BSK_CASM3C_LDLR: BioMAP Diversity Plus: CASM3C Assay for Low-density lipoprotein receptor (LDLR) Biomarker Activity (AID 2283045); details: primary human coronary artery smooth muscle cells; actives raise or lower the signal;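 further: LDLR protein level on the cell surface quantified by ELISA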
[16] = read-out: Monocyte Chemoattractant Protein-1 (MCP1), CCL2 (gene 6347); assay: BSK_CASM3C_MCP1: BioMAP Diversity Plus: CASM3C Assay for Monocyte Chemoattractant Protein-1 (MCP1) Biomarker Activity (AID 2283046); details: primary human coronary artery smooth muscle cells; actives raise or lower the signal;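 further: MCP-1 level quantified by ELISA 24 h after dosing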
[17] = BSK_CASM3C_Proliferation: Cell Proliferation Assessment in the BioMAP Diversity Plus: CASM3C Assay (AID 2283047); details: primary human coronary artery smooth muscle cells;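 further: sulforhodamine B total protein stain as relative cell number at 560 nm; sub-confluent cells exposed 48 h before staining; fitted both ways against DMSO so gain or loss of cell number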
[18] = read-out: Monokine induced gamma interferon (MIG), CXCL9 (gene 4283); assay: BSK_CASM3C_MIG: BioMAP Diversity Plus: CASM3C Assay for Monokine induced gamma interferon (MIG) Biomarker Activity (AID 2283048); details: primary human coronary artery smooth muscle cells; actives raise or lower the signal
[19] = read-out: serum amyloid A (SAA), SAA1 (gene 6288); assay: BSK_CASM3C_SAA: BioMAP Diversity Plus: CASM3C Assay for serum amyloid A (SAA) Biomarker Activity (AID 2283049); details: primary human coronary artery smooth muscle cells; actives raise or lower the signal;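 further: SAA protein level quantified by ELISA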
[20] = read-out: Transforming growth factor beta 1 (TGFb1), TGFB1 (gene 7040); assay: BSK_BE3C_TGFb1: BioMAP Diversity Plus: BE3C Assay for Transforming growth factor beta 1 (TGFb1) Biomarker Activity (AID 2283036;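 further: TGF-b1 protein level measured by ELISA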); details: primary human bronchial epithelial cells; actives raise or lower the signal
Procedure, shortened: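 In this human primary bronchial epithelial system, an ELISA quantified TGF-b1 one day after dosing. Endpoint changes in either direction were fitted relative to DMSO.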

In the case of `C=CC(=O)OCC(F)(F)C(F)(F)C(F)(F)COC(=O)C=C`, the AC50 [1] is reported as 49.9 µM (active) and 758 nM (active), the AC50 [2] is reported as 53.8 µM (active) and the outcome [2] is reported as “inactive”. For the same compound, the AC50 [3] was 34.2 µM (active) and 21.4 µM (active), the AC50 [4] was 19.1 µM (active) and 14 µM (active) and the AC50 [5] was 46.7 µM (active) and 35.5 µM (active). The AC50 [6] was 51.8 µM (active) and 49.1 µM (active), the outcome [7] was “inactive” and the AC50 [8] was 20.6 µM (active) and 27.4 µM (active). The AC50 [9] was 30 µM (active) and 22.8 µM (active), the AC50 [10] was 30 µM (active) and 17 µM (active) and the AC50 [11] was 15.4 µM (active) and 11.4 µM (active). For the same compound, the AC50 [12] was 26.6 µM (active) and 22.5 µM (active), the AC50 [13] was 38.6 µM (active) and 27.7 µM (active) and the AC50 [14] was 40.1 µM (active) and 34.8 µM (active). For the same compound, the AC50 [15] was 42.2 µM (active) and 42.9 µM (active), the AC50 [16] was 44.3 µM (active) and 42.5 µM (active) and the AC50 [17] was 8.23 µM (active) and 8.81 µM (active). For the same compound, the AC50 [18] was 27.1 µM (active) and 25.4 µM (active) and the AC50 [19] was 41.4 µM (active) and 33.7 µM (active).
With `CCN(CC)c1ccc2c(c1)Oc1cc(N(CC)CC)ccc1C21OC(=O)c2ccccc21` the outcome [1] was “inactive”, the outcome [2] was “inactive” and the outcome [3] was “inactive”. For the same compound, the outcome [4] was “inactive”, the AC50 [5] was 1.98 µM (active) and the outcome [6] was “inactive”. The outcome [20] was “inactive”, the outcome [7] was “inactive” and the outcome [8] was “inactive”. The outcome [9] was “inactive”, the outcome [10] was “inactive” and the outcome [11] was “inactive”. The outcome [12] was “inactive”, the outcome [13] was “inactive” and the outcome [14] was “inactive”. For the same compound, the outcome [15] was “inactive”, the outcome [16] was “inactive” and the outcome [17] was “inactive”. For the same compound, the outcome [18] was “inactive” and the outcome [19] was “inactive”.
